These results are taken from PubChem BioAssay (EPA / NIEHS).

Calls of active or inactive are those of the source. The calls were made as follows: active = hit-call score of the fitted dose curve at least 0.9, where 1 is the maximum; inactive = score below 0.9.

This assay in a line: IUF_NPC2-5_cell_number_120hr: Cell Number Assessment at 120 hours in the Leibniz Research Institute for Environmental Medicine (IUF) Neural Progenitor Cell Migration and Differentiation Assay (NPC2-5) (AID 2284308).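 Also: count of Hoechst-stained nuclei in migration zone around plated human neural progenitor spheres.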 The procedure:
IUF_NPC2-5 is a cell-based, multiplexed assay that uses hNPC, a human primary neural progenitor cells, with measurements taken at 72 or 120 hours after chemical dosing in a 96-well plate. Human neural progenitor cells (hNPC) are generated from human fetal brain cortex at gestational week (GW) 16-19. In the neural progenitor cell migration and differentiation assay (NPC2-5), hNPCs grown as spheres are plated on an extracellular matrix and migrate and differentiate out of the sphere core. The processes radial glia migration, neuronal and oligodendrocyte migration as well as neuronal differentiation, neuronal morphology and oligodendrocyte differentiation are studied using automated phase contrast imaging and automated fluorescence imaging in combination with high content image analysis. In parallel, the cell viability is assessed using an alamar blue viability assay and the cytotoxicity using a lactate dehydrogenase dependent membrane integrity assay.IUF_NPC2-5_cell number_120hr is one of 12 assay components measured from the IUF_NPC2-5 assay. The cell number at 120 hr is assessed as the number of all Hoechst-positive nuclei identified in the migration area (see IUF_NPC2a_ glia_migration_120hr).Data from the IUF_NPC2-5_cell_number_120hr component was analyzed at the endpoint IUF_NPC2-5_cell_number_120hr in the positive analysis fitting direction relative to DMSO as the negative control and baseline of activity. Using a type of viability reporter, gain or loss-of-signal activity can be used to understand viability effects.
Culture protocol: After the cell expansion period the cells are cultured for up to four weeks in which they are passaged every week as described in 3.6. Between one to three days after passaging spheres at a size of 0.3 mm are picked for the test method. For the assessment of neural progenitor cell migration and differentiation, the spheres are plated on poly-D-lysine/laminin coated 96-well flat bottom plates in differentiation medium (N2) to initiate migration and differentiation. Thereby one 0.3 mm big sphere is plated in the middle of a well. The differentiation medium consists of DMEM and Ham's F12 at a ratio of 3 to 1 supplemented with 1% N2 and 1% penicillin and streptomycin. Within 5 days NPCs radially migrate out of the sphere core and differentiate into radial glia cells (nestin positive), neurons (TUBB3 positive), oligodendrocytes (O4 positive) and astrocytes (GFAP positive). Cultivation during the test method is performed at 37C and 5% CO2 at a ph of 7.2-7.6.Exposure: 0.3 mm big hNPC are plated in the already prepared test conditions. Exposure starts at day 0 of differentiation and is continued over five days of differentiation until the experiment is terminated. Cells are fed with fresh medium at day 3 of differentiation. Therefore, half of the test condition solution (e.g. solvent control or compound dilution) is replaced by freshly prepared test condition solution.Test Method: Migration distance and cytotoxicity is determined after 72 hours based on brightfield images of each well. The assay is terminated by the assessment of cell viability and cytotoxicity as well as cell fixation after 120 h. Immunocytochemistry is performed for Hoechst positive nuclei, TUBB3 positive neurons and O4 positive oligodendrocytes. On the ICC images, migration after 120 hours, neuronal and oligodendrocyte number, neuronal morphology and neuron/oligodendrocyte specific migration is assessed. immunocytochemical staining (ICC) generates an image for each sphere. The plates are scanned using an automated high content imaging device and all nuclei and their positions are determined automatically based on their intensity and size. Images are imported to the Omnisphero software to run the image analysis that measures the following endpoints. The method is set up for 8 test conditions including 7 compound concentrations and one SC. The test conditions are prepared in a serial dilution from the stock solution. […]
Turning to `CO/C=C(/C(=O)OC)c1ccccc1Oc1cc(Oc2ccccc2C#N)ncn1`, the compound was called inactive. Same read-out and setting: under `CCOc1cc(Oc2ccc(C(F)(F)F)cc2Cl)ccc1[N+](=O)[O-]` stands “inactive”. `CCOC(=O)CC(SP(=S)(OC)OC)C(=O)OCC` (centres undefined): the outcome was inactive. In the case of `COC(=O)N(OC)c1ccccc1COc1ccn(-c2ccc(Cl)cc2)n1`, the AC50 was 3.23 µM (active).

Take `COP(=S)(OC)Oc1nc(Cl)c(Cl)cc1Cl`: the call was inactive. Regarding `CCCCOC(=O)c1ccccc1C(=O)OCCCC`, the compound was called inactive. Same read-out and setting: for `C=CC1(C)OC(=O)N(c2cc(Cl)cc(Cl)c2)C1=O` (centres undefined) the value was “inactive”; for `COP(N)(=O)SC` (centres undefined), “inactive”. For `CC(C)(C)c1ccc(CSc2cnn(C(C)(C)C)c(=O)c2Cl)cc1`, the compound was called inactive. Consider `CCCCC(CC)COC(=O)c1ccccc1C(=O)OCC(CC)CCCC` (centres undefined), for which the call was inactive. Turning to `CN(C)C(=S)SSC(=S)N(C)C`, the AC50 was 26.1 µM (active). For `CNC(=O)ON=CC(C)(C)SC`, the call was inactive.

Turning to `Cc1ccc(-c2c(Cl)nc(C#N)n2S(=O)(=O)N(C)C)cc1`, the AC50 was 13.2 µM (active). Same read-out and setting: under `N#Cc1nn(-c2c(Cl)cc(C(F)(F)F)cc2Cl)c(N)c1S(=O)C(F)(F)F` (centres undefined) stands 14.2 µM (active).
